A549 tox: counter-screen for Nrf2 inhibitors: cytotoxicity in A549 cells | A549 ARE-Fluc cells, CellTiter-Fluor viability, 18-24 h | Potency, µM (top dose mostly 46 µM), usual class: inhibitors | 0.16% of 390,000 active
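A549 ARE_Fluc cells in 5% FBS OPTI-MEM were exposed to compounds in concentration-response for 18-24 h at 37 deg C. Viability was read by CellTiter-Fluor fluorescence (Ex 405/Em 525) after 30 min, before the luciferase read.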
Nrf2 ARE act: activators of Nrf2 (ARE) signaling. AREc32 ARE-luciferase reporter (MCF7-derived line), luminescence, 24 h. Potency, µM (doses to about 46.1 µM), most hits filed as activators. 0.31% of 410,000 active. AID 624171; also: nearly all actives have a fitted effect of over 65% in size
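Steps: seed AREc32_Fluc cells (1000/well, 5% FBS OPTI-MEM); incubate overnight at 37 deg C; add 23 nL compound; incubate 24 hr; add Steady-Glo; hold 30 min RT; read luminescence.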
ATXN2 expr inh: ATXN2 expression inhibition; HEK-293 ATXN2-luciferase reporter, luminescence, 24 h; Potency, µM (doses to about 57 µM), usual class: inhibitors; 0.72% of 360,000 active; also: nearly all actives have a fitted effect of over 55% in size
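qHTS (up to 57 uM final) was run with 24 h compound exposure of reporter cells at 37 °C. Each well was multiplexed: SteadyGlo luminescence measured ATXN2-luciferase expression after a fluorogenic Gly-Phe-AFC viability readout (25 uM final).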
S2 tox: viability counter-screen for ATXN expression inhibitors | S2 cells (HEK-293 line with an ATXN2-luciferase reporter) viability, CellTiter-Fluor protease fluorescence, 24 h | Potency, µM (highest dose often 56.7 µM), hits mostly cytotoxic | 0.49% of 400,000 active; also: nearly all actives have a fitted effect of over 40% in size
Nrf2 block: inhibitors of Nrf2 signaling; A549 ARE-Fluc reporter, luciferase luminescence, 18-24 h; Potency, µM (highest dose often 46 µM), usual class: inhibitors; 2.1% of 360,000 active; also: nearly all actives have a fitted effect of over 60% in size
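Two sequential reads on A549 ARE_Fluc cells exposed to compound for 18-24 h: a CellTiter-Fluor fluorescence read for viability, then a luciferase luminescence read for Nrf2/ARE activity.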
Of the large screens only hits and unclear results are named; the others gave an inactive call; ! = not confirmed by another sample. An excerpt weighted towards active compounds, which were near 2.9% of everything screened. Calls follow the shape of the dose curve; as a rule, active = well fitted curve in the direction sought with a large enough effect; inconclusive = small, poorly fitted or top-dose-only effect, or another doubt; inactive = no such curve, though single readings can be large; an effect the other way counts as inactive or inconclusive.

Cc1c(C(=O)N2CCC(C)CC2)oc2ccc(S(=O)(=O)N3CCC4(CC3)OCCO4)cc12	Nrf2 block 21µM
COc1ccccc1-c1nnc(Sc2nc([N+](=O)[O-])nn2C)o1	A549 tox inconclusive, Nrf2 ARE act inconclusive, ATXN2 expr inh 10µM, Nrf2 block inconclusive (no result: S2 tox)
NS(=O)(=O)c1cccc(NC(=O)C2CC(=O)N(Cc3ccco3)C2)c1 (stereo not drawn)	none
Cc1ccc(NC(=O)c2nc(S(=O)(=O)Cc3ccccc3)ncc2Cl)cc1	ATXN2 expr inh inconclusive, S2 tox inconclusive
CSc1nc(N(C)NC(=O)c2ccc(Cl)cc2)c2ccccc2n1	A549 tox inconclusive, S2 tox inconclusive
CNc1c(C(=O)O)ccc2c1C(=O)c1ccccc1C2=O	A549 tox 18µM, S2 tox inconclusive, Nrf2 block inconclusive
Cc1ccc(NC(=S)NC2CCN(Cc3ccccc3)CC2)c(C)c1	A549 tox inconclusive
CC(OC(=O)COc1ccc(C#N)cc1)C(=O)c1ccccc1 (stereo not drawn)	none
COc1cccc(-c2cnc3c(NC(C)=O)cc(-c4cccc(C(=O)N(C)C)c4)cn23)c1	S2 tox inconclusive (no result: A549 tox, Nrf2 block)
CN1CCc2nc(NC(=O)c3cccc(S(=O)(=O)N4CCc5ccccc54)c3)sc2C1	none
CC1Cc2ccccc2N1C(=O)CN1CCC(n2nnc3cc(C(F)(F)F)ccc32)CC1 (stereo not drawn)	A549 tox inconclusive, S2 tox inconclusive, Nrf2 block 16µM
O=C(CSc1ccc(-c2ccccn2)nn1)Nc1ccc(F)c(F)c1	ATXN2 expr inh inconclusive, S2 tox inconclusive, Nrf2 block 3.3µM
COC(=O)c1ccc(C(=O)NC(=S)Nc2nc3c(s2)CCCC3)cc1	none
c1ccc(-c2nc(NC3CCCC3)c3ccccc3n2)cc1	A549 tox inconclusive, Nrf2 block 23.1µM
C/C(=N\Nc1ccccc1[N+](=O)[O-])c1ccc(N2CCOCC2)cc1	Nrf2 block inconclusive
CC(C)OCCCNC(=O)c1ccc2c(c1)NC(=O)c1ccccc1S2	Nrf2 block 21µM
C=C1C(=O)[C@]23C[C@H]1CCC2[C@@]1(C)C(C[C@@H]3O)[C@](C)(C(=O)O)C[C@H](O)[C@@H]1O (stereo partly drawn)	none (no result: A549 tox, Nrf2 block)
COC(=O)c1ccc2c(=O)n(CCCCCC(=O)NCc3ccccc3)c(=O)[nH]c2c1	A549 tox inconclusive
COc1ccc(CCN2C(=O)CS/C2=N\NC(=O)c2ccc(C(C)(C)C)cc2)cc1OC	Nrf2 block inconclusive
C[C@@H]1CN([C@H](C)CO)C(=O)c2cc(NS(=O)(=O)c3ccc(F)cc3)ccc2O[C@@H]1CN(C)Cc1ccc(Cl)c(Cl)c1	A549 tox 14.6µM, ATXN2 expr inh inconclusive, S2 tox inconclusive, Nrf2 block 18.4µM
COc1ccc(-c2nc(NC(=O)C3CC(=O)N(Cc4ccco4)C3)sc2C)cc1 (stereo not drawn)	A549 tox inconclusive, Nrf2 block 23.1µM
COc1ccc(C(=O)N2CCN(CC(=O)N3CCOCC3)CC2)cc1	none
Cc1sc(NC(=O)c2cccs2)c(C(N)=O)c1C	Nrf2 ARE act 10µM, S2 tox inconclusive, Nrf2 block inconclusive
COc1ccc(CNC(=O)c2cccc3c(-c4ccc(F)c(F)c4)coc23)cc1OC	none (no result: A549 tox, Nrf2 block)
Cc1cc(N/N=C/c2ccccc2O)c2ccccc2n1	ATXN2 expr inh 16µM, S2 tox inconclusive, Nrf2 block 18µM
COc1ccccc1Nc1nn2c(=O)c3ccc(C(=O)N4CCCC(C)C4)cc3nc2s1 (stereo not drawn)	ATXN2 expr inh inconclusive, S2 tox 32µM!, Nrf2 block inconclusive
O=C(CSc1ccc2ccccc2c1)Nc1ccncc1	Nrf2 block 7.31µM
NCC(O)(c1ccc(Cl)cc1)c1ccc(Cl)cc1	S2 tox inconclusive, Nrf2 block inconclusive (no result: ATXN2 expr inh)
CC(C)(C)Cc1nc2ccccc2n1CCc1ccccc1	none
Cc1cc(C)cc(S(=O)(=O)c2cnc3ccccc3n2)c1	Nrf2 ARE act 22µM
Cc1ccc(OCC(=O)Nc2cccc(S(=O)(=O)N3CCCC3)c2)cc1C	S2 tox inconclusive (no result: A549 tox, ATXN2 expr inh, Nrf2 block)
COc1ccccc1C1=Nn2c(nnc2C2CCCCC2)SC1	none
O=C(N/N=C/c1ccc([N+](=O)[O-])o1)c1ccc2c(c1)OCO2	A549 tox inconclusive, ATXN2 expr inh 10µM, Nrf2 block inconclusive
Cc1cc(N(C)C)cc(C)c1N=Nc1cc[n+]([O-])cc1	S2 tox 11.2µM (no result: A549 tox, ATXN2 expr inh, Nrf2 block)
S=C(NCC1CCCO1)N1CCN(c2ccccc2)CC1 (stereo not drawn)	none
CC(C)(C)/C(O)=C/c1nc2cc(Cl)ccc2oc1=O	Nrf2 ARE act 10µM
CCc1ccc(NS(=O)(=O)c2ccc(OC)c3ncccc23)cc1	none
O=C(OCc1ccccc1)c1ccc(NCc2cc(O)ccc2O)cc1	Nrf2 ARE act inconclusive, ATXN2 expr inh 10µM (no result: S2 tox)
CC(C)Oc1ccc(C(=O)Nc2ccc3oc(-c4ccncc4)nc3c2)cc1	Nrf2 block inconclusive
O=C(NCc1cccnc1)/C(=C/c1ccc(-c2cccc(C(F)(F)F)c2)o1)NC(=O)c1ccccc1	Nrf2 block inconclusive
Cc1nc2ccc(NS(=O)(=O)c3ccc(F)c(F)c3)cc2s1	Nrf2 block 16µM
Cc1ccc(S(=O)(=O)NCCNc2ccccc2[N+](=O)[O-])cc1	none
O=C(/C=C/Nc1ccccc1)c1ccccc1	Nrf2 ARE act 10µM, Nrf2 block inconclusive
COCCN1C[C@@H](CO)O[C@@H](n2cnc3c(N4CCN(c5ccccc5)CC4)ncnc32)C1	none (no result: A549 tox, Nrf2 block)
CCOc1ccc(CCNC(=O)c2cc3c(-c4ccccc4F)nn(C)c3s2)cc1OCC	ATXN2 expr inh inconclusive, S2 tox inconclusive, Nrf2 block 18µM
CCCC1=Nc2cc(C(=O)NCCCOC(C)C)ccc2Sc2ccccc21	A549 tox inconclusive, Nrf2 block 8.2µM
COC(=O)c1c(NC(=O)/C=C/C(=O)O)sc(Cc2ccccc2)c1C	Nrf2 ARE act 22.4µM, ATXN2 expr inh inconclusive
O=C(Nc1cccc2nsnc12)c1ccc(F)cc1	Nrf2 ARE act 11.2µM, Nrf2 block inconclusive
O=C(CSc1nc(-c2ccccc2)c(-c2ccccc2)[nH]1)N1CCN(S(=O)(=O)c2ccccc2)CC1	Nrf2 block 16.4µM
O=S(=O)(CCSc1nc2ccccc2s1)c1nc2ccccc2s1	ATXN2 expr inh inconclusive, S2 tox 16µM, Nrf2 block inconclusive
CN(C(=O)c1cccc(NC(=O)Cc2ccc(NC(=O)C3CCN(C(=O)CCc4ccccc4)CC3)cc2)c1)C1CCC1	none
Cc1ccc2oc(=O)c(/C=C(\O)C(C)(C)C)nc2c1	Nrf2 ARE act inconclusive

Assay outcomes: PubChem, National Center for Advancing Translational Sciences (NCATS)
